Screening results as filed in PubChem BioAssay.
Hits are enriched below; roughly 8% of the tested compounds scored in any of these assays.
KB-3-1 tox: KB-3-1 parental cell cytotoxicity; hit rate 1.4% among 400,000; Potency, µM (titrated, usually from 46.1 µM), actives largely listed as cytotoxic; KB-3-1 viability, CellTiter-Glo ATP luminescence, 72 h; AID 1347075; further: on the % scale 0 is the no-effect control and ±100 the full control effect; nearly all actives have a fitted effect of over 60% in size
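Using CellTiter-Glo luminescence, growth of non-resistant KB-3-1 adenocarcinoma cells is assessed 72 h after pin-tool compound addition at 37 °C. Normalized responses across the concentration series yield fitted curves.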
KB-V1 MDR tox: KB-V1 MDR subline cytotoxicity; AID 1347076; KB-V1 MDR cells viability, CellTiter-Glo, 72 h; hit rate 3.4% among 400,000; Potency, µM (series often up to 46.1 µM), most hits filed as cytotoxic; further: on the % scale 0 is the no-effect control and ±100 the full control effect; nearly all actives have a fitted effect of over 60% in size
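KB-V1 MDR subline cells in DMEM (phenol-red free, 10% FBS) exposed to compounds in qHTS concentration series for 72 h at 37 degrees C. Viability read by CellTiter-Glo luminescence; concentration-effect curves fitted after normalization and correction.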
HT1080 IDH1KD tx: kills HT-1080 cells with IDH1 knockdown; AID 686971; hit rate 2% among 360,000; HT-1080 IDH1 knockdown viability, ATP luminescence, 48 h; Potency, µM (top dose mostly 46.1 µM), for inactives: top-dose activity, negative = toxicity, most hits filed as cytotoxic;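 further: 0% = DMSO wells and -100% = cell-free medium wells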
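% activity derives from luminescence (CellTiter-Glo), normalised to DMSO and no-cell wells. HT-1080-IDH1KD cells, 750/well, had 48 h compound exposure at 37 °C.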
MCF10A rereplic: inducers of DNA re-replication in MCF 10A breast cells | MCF 10A DNA re-replication, Hoechst nuclear intensity, 48 h | Potency, µM (top dose mostly 46.1 µM), inactives show at the top dose activity, positive = re-replication, usual class: activators | hit rate 2.9% among 350,000 | AID 624296; further: % of control where 0% means no effect; nearly all actives have a fitted effect of over 50% in size
HT1080NT lethal: kills 2HG-producing HT-1080-NT fibrosarcoma cells. hit rate 1.6% among 360,000. Potency, µM (top dose mostly 46.1 µM), for the others: at the top dose activity, negative = less viability, usual class: cytotoxic. HT-1080-NT fibrosarcoma viability, CellTiter-Glo ATP luminescence, 48 h. AID 686970;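 further: NT is the 2HG producing partner of a matched IDH1 knockdown line; 0% = DMSO-treated cells and -100% = media-only wells without cells; nearly all actives have a fitted effect of over 55% in size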
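Toxicity toward the 2HG-producing NT line was scored as %Activity, normalised to DMSO and no-cell wells, from CellTiter-Glo luminescence after 48 hours' treatment.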
SW480 rerep: DNA re-replication induction in SW480 cells | Potency, µM (titrated, usually from 46.1 µM), without a hit: at the top dose re-replication activation, actives largely listed as activators | hit rate 1.8% among 340,000 | SW480 DNA re-replication, Hoechst DNA content imaging, 48 h; further: % of control where 0% means no effect; nearly all actives have a fitted effect of over 55% in size
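Readout is total intensity of Hoechst-stained nuclei, excited at 405 nm and collected at 500-530 nm. Compound treatment lasted 48 hr at 37 C in 5% CO2 before staining.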
Numbers without * were called inactive; i = inactive; ? = inconclusive; . = no result shown; ! = a repeat was not active. The call rests on the fitted dose curve; in most records, active means well fitted curve in the direction sought with a large enough effect; inconclusive means small, poorly fitted or top-dose-only effect, or another doubt; inactive means no such curve, though single readings can be large; an effect the other way counts as inactive or inconclusive. Potency means the concentration at half of the fitted maximal effect.

SMILES | KB-3-1 tox | KB-V1 MDR tox | HT1080 IDH1KD tx | MCF10A rereplic | HT1080NT lethal | SW480 rerep
COc1cc(/C=C/c2nnc3c4ccccc4ncn23)cc(OC)c1OC | i | i | ? | ? | ? | -10%
CCOc1cc(C(=O)NCC(c2ccc(N(C)C)cc2)N2CCOCC2)cc(OCC)c1OCC (centres undefined) | i | i | . | . | . | .
Cc1cc(C)cc(NC(=O)c2sc3nc[nH]c(=O)c3c2C)c1 | i | i | . | . | . | .
CCOC(=O)/C=C/S(=O)(=O)c1ccc(NC(C)=O)cc1 | 15µM* | i | ? | 2.3µM* | ? | 2.6µM*
CCC(C)(C)c1ccc(OCCCC[n+]2ccc(C)cc2)c(C(C)(C)CC)c1 | 12µM* | i | ? | 23µM* | ? | 26%
CCOc1ccc(C(=O)c2cn(CC(=O)Nc3ccc4c(c3)OCCO4)c3ccc(F)cc3c2=O)cc1 | i | i | . | . | . | .
CSc1nc2sc(-c3ccccc3)cc2c(=O)n1N | ? | 9.2µM* | 1% | -1% | 3% | -218%
O=C(N/N=C/c1ccco1)c1cc(Br)ccc1OCc1ccccc1 | i | i | 4% | 22% | 12% | 1%
COC(=O)[C@H]1[C@H]2C[C@@H]3c4[nH]c5cc(OC)ccc5c4CCN3C[C@H]2C[C@@H](OC(=O)c2cc(OC)c(OC)c(OC)c2)[C@@H]1OC | i | i | ? | 30µM*! | ? | ?
Cc1cc(C)n(CCc2nc3c4ccccc4nc(SCc4ccc(Cl)cc4)n3n2)n1 | i | i | . | . | . | .
CCn1c(SCC(=O)N2CCN(c3cccc(Cl)c3)CC2)nc2ccccc2c1=O | i | 9.2µM* | -11% | ? | -5% | -3%
COc1ccc(NS(=O)(=O)c2ccc(N3CCOCC3)c(NC(=O)c3ccc(F)cc3)c2)cc1 | ? | ? | ? | -1% | ? | ?
O=C(c1cc2c(s1)CCCCC2)N1CCN(c2ncccn2)CC1 | i | 16µM* | -2% | 0% | 7% | -1%
Cc1sc2ncnc(NCc3cccs3)c2c1C | ? | 2.6µM* | -17% | 9% | -16% | -1%
COc1ccc(S(=O)(=O)N2CCN(Cc3nc4ccc(C)cc4o3)CC2)cc1OC | i | i | . | . | . | .
Cc1cccc(NC(=O)C(=O)NCC(c2cccnc2)N2CCOCC2)c1 (centres undefined) | i | i | . | . | . | .
COc1ccc(CCc2c[nH]c(=O)c3cncnc23)cc1OC | . | . | -2% | . | 1% | .
O=C1c2cccc(NCCNCCO)c2C(=O)c2cccc(NCCNCCO)c21 | ? | i | 8.2µM* | -17% | ? | 0%
Clc1ccc2oc(-c3ccccc3)cc(=NCCCN3CCOCC3)c2c1 | ? | 21µM* | ? | 8% | ? | 5%
Cc1nc(N)sc1-c1csc(Nc2ccc(Cl)cn2)n1 | i | 18µM* | ? | ? | ? | 1%
COc1ccc(NC(=O)CCCn2c(=O)c3sccc3n(Cc3ccc(C)cc3C)c2=O)cc1 | i | 8.2µM* | 3% | 25% | 3% | 2%
COc1cccc(C(C(=O)NC2CCCC2)N(C(=O)c2ccco2)c2ccccc2F)c1OC (centres undefined) | i | ? | 0% | -6% | -6% | -4%
Cc1ccc(NC2=Nc3ccccc3N3C2=Nc2c(c(C)nn2-c2ccccc2)C3c2ccc(O)c(O)c2)cc1 (centres undefined) | ? | ? | ? | ? | 23µM* | 9.2µM*
CCC(=O)Nc1cc(-c2nn(C)c(=O)c3ccccc23)ccc1N1CCOCC1 | i | i | 13% | 12% | 1% | -5%
Cc1nc2cc(NCc3nc4ccccc4n3Cc3ccccc3)ccc2n1C | i | 10µM* | ? | ? | ? | -4%
SMILES | KB-3-1 tox | KB-V1 MDR tox | HT1080 IDH1KD tx | MCF10A rereplic | HT1080NT lethal | SW480 rerep
O=C(CCS(=O)(=O)c1ccc(Cl)cc1)NCCN1C(=O)S/C(=C\c2ccccc2F)C1=O | i | 13µM* | -4% | 19% | -10% | 3%
CCOc1cc(NC(=O)c2cccs2)c(OCC)cc1NC(=O)c1ccccn1 | i | i | 21% | 8.2µM* | ? | ?
O=C(Cn1c(=O)n(-c2ccccc2)c(=O)c2c3c(sc21)CCCC3)Nc1cccc(F)c1 | i | i | . | . | . | .
Cc1ccc(CNC(=O)Cn2ccn(-c3ccc(F)cc3)c(=O)c2=O)cc1 | i | i | . | . | . | .
CC(=O)c1ccc(N2CCN(C(=O)c3cc4cc5cc(C)ccc5nc4s3)CC2)cc1 | i | i | . | . | . | .
CCCCN(CCCC)C(=O)CSc1nnc(-c2cc(OC)c(OC)c(OC)c2)o1 | ? | 13µM* | -12% | -4% | 8% | 0%
CCn1c(SCc2nc3ccccc3c(=O)[nH]2)nc2ccccc2c1=O | i | i | ? | -4% | ? | -4%
Cc1ccc(-c2nc3c(C)cccn3c2Nc2ccccc2C)s1 | i | i | . | . | . | .
O=C(NNc1ccccc1)C(CCO)C(=O)NNc1ccccc1 | i | i | 6.5µM* | 12µM* | 7.3µM* | ?
CC(=O)c1ccc(NS(=O)(=O)c2ccc(C(C)(C)C)cc2)cc1 | i | ? | -7% | 2% | 4% | 1%
O=S(=O)(Nc1ccc(Cl)cn1)c1ccccc1 | i | i | 0% | -35% | 7% | 8%
Cc1ccccc1OCc1nc2ccccc2n1Cc1ccccc1Cl | i | i | . | . | . | .
Cc1cccc(NC(=S)NC2CC3CCCC(C2)N3Cc2cccs2)c1C (centres undefined) | i | i | ? | 1% | 11µM* | 0%
COc1ccc(C(=O)Nc2cccc(C(C)=O)c2)cc1S(=O)(=O)N1CCOCC1 | i | i | -4% | 2% | 2% | -5%
COC(=O)c1ccc(Cn2c(O)c(N=NC(N)=S)c3ccccc32)o1 | i | i | 0% | 1% | -2% | 23µM*
Cc1noc2ncnc(N3CCN(c4ccccc4F)CC3)c12 | i | i | . | . | . | .
CCOc1ccc(-c2cc(C(=O)N3CCN(C)CC3)c3ccccc3n2)cc1 | i | i | 1% | -3% | 6% | 1%
COc1cc2c(cc1NC(=O)c1ccccc1-c1ccccc1C(=O)O)-c1ccccc1C2 | i | i | -19% | . | -12% | .
CN(C)CCn1c(=N)n(CC(O)c2ccc(Cl)c(Cl)c2)c2ccccc21 (centres undefined) | ? | i | ? | ? | 23µM* | ?
CCc1nnc(SCC(=O)Nc2ccc(F)cc2F)c2cc3sc(C)cc3n12 | i | ? | . | . | . | .
Clc1cccc(CNc2ncnc3nc[nH]c23)c1 | i | i | . | . | . | .
